Measurements published in PubChem BioAssay AID376 (PDSP, 2006).
In all, about 2,000 compounds went through this assay and about 250 (12%) were called active. The sample as a whole holds a higher share of actives than the screen did. A number with no mark means an inactive call. Rule as the data show it: active = hERG blockade below about -20% or above about 20%; inactive = in between.

Target: Voltage-gated inwardly rectifying potassium channel KCNH2 (Homo sapiens) (UniProt Q12809)
Assay: modulators of KCNH2 ion channel function, cellular (AID 376);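 also: 0% = buffer alone and 100% = reference blocker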
Settings: hERG-expressing cells, channel activity single-concentration screen; concentration not given here

Sequence of Voltage-gated inwardly rectifying potassium channel KCNH2 (Homo sapiens) (Q12809 whole entry, looked up): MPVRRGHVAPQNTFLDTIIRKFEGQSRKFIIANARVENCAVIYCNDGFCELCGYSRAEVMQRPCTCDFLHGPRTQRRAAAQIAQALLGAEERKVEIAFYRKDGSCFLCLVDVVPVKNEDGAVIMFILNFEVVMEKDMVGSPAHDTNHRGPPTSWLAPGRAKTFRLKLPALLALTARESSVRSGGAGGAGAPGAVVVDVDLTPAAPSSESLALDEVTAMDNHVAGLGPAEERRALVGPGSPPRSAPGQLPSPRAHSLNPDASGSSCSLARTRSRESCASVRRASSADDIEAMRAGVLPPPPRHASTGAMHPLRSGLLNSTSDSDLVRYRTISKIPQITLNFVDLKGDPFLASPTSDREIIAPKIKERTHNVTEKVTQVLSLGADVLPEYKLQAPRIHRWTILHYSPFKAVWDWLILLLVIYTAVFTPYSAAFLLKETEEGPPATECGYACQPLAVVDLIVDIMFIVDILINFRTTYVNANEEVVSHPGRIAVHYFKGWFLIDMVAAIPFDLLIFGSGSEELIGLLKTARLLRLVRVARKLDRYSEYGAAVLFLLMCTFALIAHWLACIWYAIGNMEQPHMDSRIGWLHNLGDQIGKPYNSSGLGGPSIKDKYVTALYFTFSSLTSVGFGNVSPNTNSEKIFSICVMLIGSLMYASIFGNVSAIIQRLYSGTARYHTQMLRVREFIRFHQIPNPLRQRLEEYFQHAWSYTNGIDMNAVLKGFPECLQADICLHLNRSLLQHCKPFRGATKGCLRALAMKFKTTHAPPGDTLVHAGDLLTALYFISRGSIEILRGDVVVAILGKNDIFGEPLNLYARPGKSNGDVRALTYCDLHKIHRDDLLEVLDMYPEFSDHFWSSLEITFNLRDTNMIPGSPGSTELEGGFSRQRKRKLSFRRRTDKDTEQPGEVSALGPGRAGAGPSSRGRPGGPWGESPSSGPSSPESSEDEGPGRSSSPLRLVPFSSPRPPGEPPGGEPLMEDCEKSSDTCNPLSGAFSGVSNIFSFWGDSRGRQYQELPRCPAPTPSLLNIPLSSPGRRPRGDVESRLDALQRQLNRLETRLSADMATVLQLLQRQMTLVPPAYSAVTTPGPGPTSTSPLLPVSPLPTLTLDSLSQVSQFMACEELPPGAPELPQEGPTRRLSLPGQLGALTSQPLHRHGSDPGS

Structure (SMILES)	hERG blockade
COc1ccc(C[N+](C)(C)N)cc1OC	-25.5% (active)
O=C(O)C=CC(=O)Nc1cccc2c1-c1ccccc1C2=O	-8.93%
CC(CS(=O)(=O)Cc1ccccc1)C(N)=O (stereo unspecified)	3.43%
Nc1nc(Cc2ccccc2)nc(Cc2ccccc2)c1-c1ccccc1	29% (active)
Cn1c(=O)c2[nH]c(CCCCc3nc4c([nH]3)c(=O)n(C)c(=S)n4C)nc2n(C)c1=S	-1.88%
COc1cc(N=Nc2cccc(S(N)(=O)=O)c2)c2ccccc2c1N	70.8% (active)
CN1CCCCC1CCN1CCCCC1 (stereo unspecified)	1.07%
ON(CCc1ccncc1)Cc1ccccc1	-10.6%
c1ccc2nc(CCC3CCCCN3)ccc2c1 (stereo unspecified)	-2.95%
CC(Br)C(=O)c1ccc2cc(Br)c3ccccc3c2c1 (stereo unspecified)	8.72%
NC(CSc1nc2ccccn2c1[N+](=O)[O-])C(=O)O (stereo unspecified)	-1.31%
O=C(O)C1C2CCC(O2)C1C(=O)Nc1cccc2cccnc12 (stereo unspecified)	-5.21%
CN(C)CCCN1c2ccc(O)cc2Sc2ccc(Cl)cc21	62.7% (active)
CC(=NCC(=O)O)c1ccccc1	-2.03%
O=S(=O)(CC(O)C(Cl)(Cl)Cl)NNc1ccccc1 (stereo unspecified)	-8.3%
CN(C)CCn1c(CO)nc2c1c(=O)n(C)c(=O)n2C	-1.57%
CC(C)(CN)CN	-12.2%
O=c1[nH]c2[nH]c(=S)[nH]c(=S)c2[nH]1	33.1% (active)
CN(C)Cc1ccc(-c2cc3onc(-c4ccccc4)c3c(=O)n2C)cc1	10.3%
Cc1cc(-c2cc(C)c(O)c(C(C)(C)C)c2)cc(C(C)(C)C)c1O	0.0679%
CN(CC(=O)O)Cc1oc(CO)cc(=O)c1O	-29.8% (active)
CN(C)CC1CCC2=C(C1=O)C(c1ccc(Cl)c(Cl)c1)C1=C(CCC(CN(C)C)C1=O)O2 (stereo unspecified)	24.7% (active)

Structure (SMILES)	hERG blockade
c1ccc2sc(SCSc3nc4ccccc4s3)nc2c1	-7.22%
O=C1C=C(N2CCN(c3ccccn3)CC2)C(=O)c2c(O)ccc(O)c21	23.2% (active)
N#CC(C#N)=CNCCN1CCN(C=C(C#N)C#N)CC1	-5.6%
Cc1onc(-c2c(F)cccc2Cl)c1C(=O)NC1C(=O)N2C1SC(C)(C)C2C(=O)O (stereo unspecified)	8.23%
Nc1nc(N)[n+]([O-])c(N)c1NCO	-6.48%
c1ccc(NCCSc2nc3ccccc3s2)cc1	-0.231%
O=S(=O)(c1cnccc1N1CCN(CCO)CC1)N1CCCC1	-8.49%
S=c1nc[nH]c2c1ncn2Cc1ccco1	-15.9%
CC(C)N1CCN(c2ccncc2S(=O)(=O)N2CCCCC2)CC1	4.4%
O=C(O)C(Cc1ccc([N+](=O)[O-])cc1)=NO	0.35%
CN1CCC(CN2c3ccccc3Sc3ccccc32)C1 (stereo unspecified)	42.9% (active)
c1ccc(C(CCN2CC3CCC(CC3)C2)c2ccccc2)cc1	56.9% (active)
CC(=Cc1ccc(Cl)cc1)C(C)(C)C(=O)O	-2.46%
CC1(C)C2CCC1(CC(=O)O)C(Cl)C2 (stereo unspecified)	-22.5% (active)
COC(=O)c1ccc(CCc2cc(O)ccc2O)cc1	11.9%
CN1CCN(CC(=O)Nc2cccc3ccccc23)CC1	8.36%
N=C1C(O)C2(I)c3ccccc3N3C(=N)C(O)C4c5ccccc5N1C4C32 (stereo unspecified)	35.8% (active)
Cc1ccnc(NS(=O)(=O)c2ccc(N=[N+]=[N-])cc2)n1	8.12%
c1c[nH]c(CN2CCOCC2)n1	2.23%
CCCn1cnc2c(SCc3ccc(Cl)cc3)nc(N)nc21	-2.91%
O=S(=O)(O)c1ccc2c(N=Nc3cccc4ccccc34)c(O)c(S(=O)(=O)O)cc2c1	8.62%
O=S1(=O)NC2CCC3NS(=O)(=O)NC4CCC(N1)N4S(=O)(=O)N23 (stereo unspecified)	0.569%

Structure (SMILES)	hERG blockade
NC(N)=NC1C(O)C(O)C(O)C(N=C(N)N)C1O (stereo unspecified)	-0.537%
CN(C)c1ccc(C(=C2C=CC(=[N+](C)C)C=C2)c2c(O)c(S(=O)(=O)[O-])cc3cc(S(=O)(=O)O)ccc23)cc1	8.17%
Cc1c2ccccc2c(CSC(=N)N)c2ccccc12	103% (active)
Cn1c(CC(O)c2nc3ccccc3n2C)nc2ccccc21 (stereo unspecified)	-5.68%
CC(OP(=O)(O)O)C(N)C(=O)O (stereo unspecified)	-6.12%
CC(=O)n1c(COS(C)(=O)=O)nc2ccccc21	4.86%
CCN(CCO)CC1CCCC2CCCCC21 (stereo unspecified)	-6.41%
CN(C)c1ccc(C(C#N)N2CCCN(C(C#N)c3ccc(N(C)C)cc3)C2c2ccc(N(C)C)cc2)cc1 (stereo unspecified)	6%
O=C(O)C1CCN(Cc2oc(CO)cc(=O)c2O)C1 (stereo unspecified)	3.01%
Cc1cc(C)nc(NC(=O)COc2ccc(Cl)cc2)c1	16.6%
C[N+](C)(C)CCN(Cc1cccs1)c1ccccn1	39.5% (active)
NC(Cc1ccccc1)C(=O)O (stereo unspecified)	16.4%
NS(=O)(=O)c1ccc(N=Nc2ccc[nH]c2=O)cc1	16%
Oc1ccc(Cl)cc1Sc1cc(Cl)ccc1O	36.8% (active)
O=C(O)CSc1ccc(N=C=S)cc1	3.98%
NS(=O)(=O)c1ccc(N=Nc2c[nH]c(=O)c(O)c2)cc1	14%
OCC(CCc1c[nH]c2ccccc12)c1c[nH]c2ccccc12 (stereo unspecified)	53.3% (active)
CN1CCN(Cc2nc3cccc4c3c([n+]2[O-])-c2ccccc2-4)CC1	39.2% (active)
c1ccc(CCN2CCN=C2Cc2ccccc2)cc1	11.4%
Cn1c(=O)c2c(nc(C(=N)SCC(=O)O)n2C)n(C)c1=O	13.2%
Cc1ccc(CN2CCN(Cc3ccc(C)o3)C(C)C2)o1 (stereo unspecified)	0.417%
C[N+](C)(N)Cc1nc(-c2ccc(Cl)cc2)no1	1.91%

Structure (SMILES)	hERG blockade
CN(C)CN1CSC(=S)N(CN(C)C)C1	-7.7%
c1cncc(CNCc2cccnc2)c1	5.77%
CCCn1cnc2c(SCC(=O)O)nc(N)nc21	4.79%
CC(C)CSCC1OC(n2cnc3c(N)nccc32)C(O)C1O (stereo unspecified)	-11.9%
CC(C)NCCC(O)c1cc2ccccc2o1 (stereo unspecified)	7.89%
CCCCN1CSC(=S)N(Cc2ccccc2)C1	13.4%
c1cncc(CNc2ncn[nH]2)c1	-6.56%
Clc1ccc(CSCc2ccc(Cl)cc2Cl)c(Cl)c1	5.81%
Oc1cc(O)c2c(c1)OC(c1ccc(O)c(O)c1)C(OC1(c3cc(O)c(O)c(O)c3)Oc3cc(O)cc(O)c3C(O)C1O)C2 (stereo unspecified)	-3.37%
c1ccc(CCCNc2nnnc3ccccc23)cc1	3.75%
CN1CCCN(C)C1c1cc([N+](=O)[O-])ccc1O	11.9%
CN1CCCC1c1cccnc1.O=C(O)c1ccccc1O.O=C([OH2+])c1ccccc1O.O=C([OH2+])c1ccccc1O.O=C([OH2+])c1ccccc1O.[Mn+2] (stereo unspecified)	15.5%
Cc1nc(N)nc2ccccc12	1.82%
OC(CCN1CCCCC1)(c1ccccc1)c1ccccc1	11.6%
Nc1cc2c(nc3c4ccccc4c(N)cc3[n+]2-c2cccc3ccccc23)c2ccccc12 (tested in a mixture with another compound)	51.9% (active)
CN(C)S(=O)(=O)Nc1ccccn1	4.55%
O=C(O)c1cccc(S(=O)(=O)NCCO)c1	-15.6%
CN(C)CCNc1nc2c(c(=O)n(C)c(=O)n2C)n1C	34% (active)
O=C(O)c1ccc(C(=O)O)c(C(=O)O)c1.[NH-]C1CCCCC1[NH-].[Pt+2]	23.7% (active)
CC(C)(CCC(C)(C)c1ccccc1)c1ccccc1	1.92%
CC(=NNC(=O)c1ccncc1)c1ccc2ccccc2c1O	-2.47%
CN1CCCC1c1cccnc1.O=C(O)c1ccccc1O.O=C([OH2+])c1ccccc1O.O=C([OH2+])c1ccccc1O.[Mn+2] (stereo unspecified)	13.4%

Structure (SMILES)	hERG blockade
Cc1cccc(CNc2ncnc3[nH]ncc23)c1	-7.57%
C(=NNc1nnc2c(n1)[nH]c1ccccc12)c1cccnc1	9.9%
Cn1c(=S)c2[nH]c(SCCN3C(=O)c4ccccc4C3=O)nc2n(C)c1=O	13.4%
O=C(O)c1cscc1Cc1cccs1	-9.17%
Cc1cc(N)c2cc(OCCOc3ccc4nc(C)cc(N)c4c3)ccc2n1	38.9% (active)
N=c1sc2ccccc2n1CCS (tested in a mixture with another compound)	5.15%
COc1ccc(OC)c(-c2cc(C(=O)O)c3cc4ccccc4cc3n2)c1	-16.1%
Cc1ccc(S(=O)(=O)Nc2ccccc2C=O)cc1	5.12%
N=C(N)SCC(=O)O	11%
NC(N)=NCC(N)C(=O)O (stereo unspecified)	-1.09%
CC(=O)C=NCC(=O)O	-0.567%
NCCSCc1ccccc1Cl	6.42%
O=C1C=C(Nc2nc(C(=O)O)cc(=O)[nH]2)c2ccccc2C1=O	2.16%
COc1cc2c3cc1Oc1cc(ccc1O)CC1c4c(cc(OC)c(O)c4Oc4ccc(cc4)CC3[N+](C)(C)CC2)CC[N+]1(C)C (stereo unspecified)	11.2%
Nc1ccc(S(=O)(=O)NCc2nccs2)cc1	17.3%
OC(COc1cccc2ccccc12)CN1CCOCC1 (stereo unspecified)	2.26%
N#CC(=CNc1ccccn1)C(=O)C1CC1	0.609%
NCOC(=O)Cc1ccc(Br)cc1	-16.9%
